Measurements reported in PubChem BioAssay (NCATS).
Records with an inconclusive call do not appear. Where a call stands in place of a potency, no number is given. Active and inactive are the calls of the source. Unless noted, calls follow the shape of the dose curve; as a rule, active = well fitted curve in the direction sought with a large enough effect; inconclusive = small, poorly fitted or top-dose-only effect, or another doubt; inactive = no such curve, though single readings can be large; an effect the other way counts as inactive or inconclusive.

How the values were obtained:
[1] = molecular target: Cytochrome P450 3A4 (Homo sapiens) (UniProt P08684); assay: qHTS Assay for Inhibitors and Substrates of Cytochrome P450 3A4 (AID 884); settings: recombinant CYP3A4, Luciferin-PPXE luminescence; series mostly up to 57.1 µM; also: nearly all actives have a fitted effect of over 50% in size
How it was run: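 Luminescent readout of luciferin produced by CYP3A4 (20 nM) dealkylation of Luciferin-PPXE, 25 uM (its KM). NADPH-driven reaction ran 60 min at RT after 10 min compound preincubation; data scaled to 57 uM ketoconazole as 100% inhibition.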

[2] = Confirmation and Secondary Assay for Modulators of Hemoglobin Beta Chain Splicing at IVS2 654 locus (AID 910); settings: HeLa EGFP-654 splicing reporter, GFP fluorescence, 48 h; series mostly up to 46.1 µM;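 also: HeLa cells stably carrying EGFP split by mutant beta-globin IVS2-654 intron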
How it was run: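 Readout: per-well total peak green fluorescence (488 nm ex, 500–520 nm em) from objects 5–250 µm, reflecting correct splicing of an EGFP-654 reporter. Compounds were applied for 2 days at 37 °C to overnight-plated HeLa EGFP-654 cells; controls were DMSO and 500 nM IVS2-654 PNA.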

[3] = Confirmation and Secondary Assay for Modulators of Hemoglobin Beta Chain Splicing at IVS2 705 locus (AID 930); settings: HeLa EGFP-705 splicing reporter, GFP fluorescence, 48 h; series mostly up to 46.1 µM;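 also: HeLa cells stably expressing the EGFP-705 splicing reporter; GFP fluorescence per well restored by corrected splicing of the IVS2-705 intron in EGFP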
How it was run: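 Read-out: total peak GFP fluorescence per well (488 nm excitation, 500-520 nm emission) by laser-scanning cytometry. Cells: HeLa EGFP-705 splicing reporter, 2 days compound exposure in Optimem/2% FCS.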

[4] = qHTS Assay for Lipid Storage Modulators (AID 1519; calls by dose curve); settings: Drosophila S3 cells, BODIPY lipid droplet/cell ratio, laser cytometry, cells loaded with oleic acid; for activity change, negative = inhibition: at 57.5 µM (top of the series)
How it was run: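 Cells seeded at 5,000 per well were treated with compounds over a concentration series and loaded with oleic acid (400 uM, as added). Lipid droplet fluorescence (488 nm excitation, 500-530 nm channel) was read by laser-scanning cytometry and normalized to 20 uM Triacsin C.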

[5] = molecular target: Ubiquitin carboxyl-terminal hydrolase 1 (Homo sapiens) (UniProt O94782); assay: Inhibitors of USP1/UAF1: Pilot qHTS (AID 504865); settings: purified USP1/UAF1, Ub-rhodamine cleavage fluorescence; series mostly up to 114 µM;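 also: rhodamine fluorescence freed from ubiquitin-rhodamine substrate followed over time; top concentration of the series differs between compounds; nearly all actives have a fitted effect of over 35% in size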
How it was run: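 Kinetic fluorescence assay: 1nM USP1/UAF1, 15 min compound preincubation, then 150nM Ub-Rho; 480/540 nm.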

[6] = measured here: cell count channel max response
[7] = measured here: lipid channel max response

Sequence of Ubiquitin carboxyl-terminal hydrolase 1 (Homo sapiens) (O94782 whole entry, looked up): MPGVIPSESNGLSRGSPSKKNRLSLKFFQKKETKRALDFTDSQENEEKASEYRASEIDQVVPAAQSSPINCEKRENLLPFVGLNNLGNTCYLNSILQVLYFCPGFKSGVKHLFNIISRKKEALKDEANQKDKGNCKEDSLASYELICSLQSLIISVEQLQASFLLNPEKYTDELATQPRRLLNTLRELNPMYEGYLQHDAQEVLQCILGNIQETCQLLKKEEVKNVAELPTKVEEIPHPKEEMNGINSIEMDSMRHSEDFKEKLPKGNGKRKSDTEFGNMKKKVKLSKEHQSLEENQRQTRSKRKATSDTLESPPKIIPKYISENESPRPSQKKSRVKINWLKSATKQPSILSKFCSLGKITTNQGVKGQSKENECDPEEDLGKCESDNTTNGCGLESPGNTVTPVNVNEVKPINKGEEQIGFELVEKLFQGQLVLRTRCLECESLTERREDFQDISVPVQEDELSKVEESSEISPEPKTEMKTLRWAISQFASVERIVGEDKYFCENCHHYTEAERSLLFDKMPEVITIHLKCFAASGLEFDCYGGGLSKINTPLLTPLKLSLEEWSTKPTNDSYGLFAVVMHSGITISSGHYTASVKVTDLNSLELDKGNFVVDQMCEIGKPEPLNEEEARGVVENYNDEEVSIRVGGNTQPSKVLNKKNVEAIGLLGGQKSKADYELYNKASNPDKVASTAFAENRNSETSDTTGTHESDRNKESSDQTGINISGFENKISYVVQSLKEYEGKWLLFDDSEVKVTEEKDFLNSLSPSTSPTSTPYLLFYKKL
Sequence of Cytochrome P450 3A4 (Homo sapiens) (P08684 whole entry, looked up): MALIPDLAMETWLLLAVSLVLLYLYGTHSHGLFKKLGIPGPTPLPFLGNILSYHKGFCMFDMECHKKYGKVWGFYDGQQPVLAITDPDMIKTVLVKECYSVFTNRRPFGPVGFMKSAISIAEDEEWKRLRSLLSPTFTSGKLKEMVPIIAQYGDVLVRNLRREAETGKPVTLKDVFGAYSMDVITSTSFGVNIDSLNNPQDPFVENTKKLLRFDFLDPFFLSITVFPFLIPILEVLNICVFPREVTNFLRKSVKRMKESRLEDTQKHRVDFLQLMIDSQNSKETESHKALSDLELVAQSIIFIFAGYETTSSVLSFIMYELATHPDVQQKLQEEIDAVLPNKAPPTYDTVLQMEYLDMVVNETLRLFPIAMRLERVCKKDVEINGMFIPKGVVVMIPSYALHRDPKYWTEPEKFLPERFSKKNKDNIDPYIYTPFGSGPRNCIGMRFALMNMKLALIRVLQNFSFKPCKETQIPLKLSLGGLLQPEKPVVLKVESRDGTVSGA

Row | Structure (SMILES) | Potency [1] | Potency [2] | Potency [3] | activity change, negative = inhibition [4] | max response [4, 6] | max response [4, 7] | Potency [5]
1 | CCNC(=O)CCC(N)C(=O)O (configuration not stated) | inactive | inactive | inactive | 2.77% (inactive) | 9.46% | 16.9% | inactive
2 | C[N+]1(C)CC(O)[C@H](C(=O)[O-])C1 (some centres not stated) | inactive | inactive | inactive | 1.35% (inactive) | 0.129% | 0.467% | inactive
3 | C[C@@]12CCC3c4ccc(OS(=O)(=O)O)cc4CCC3C1CCC2O (some centres not stated) | inactive | inactive | inactive | 4.64% (inactive) | 6.41% | 9.99% | inactive
4 | CC(C)CCCC(C)C1CCC2C3CC[C@H]4CC(=O)CC[C@@]4(C)C3CC[C@@]12C (some centres not stated) | inactive | inactive | inactive | 1.96% (inactive) | 8.57% | 10.7% | inactive
5 | CC(=O)OCCC(C)CCC=C(C)C (configuration not stated) | inactive | inactive | inactive | 5.97% (inactive) | 4.67% | 12.4% | inactive
6 | Nc1ncnc2c1ncn2C1OC(COP(=O)(O)O)C(O)C1O (configuration not stated) | inactive | inactive | inactive | 5.46% (inactive) | 29.6% | 41.9% | inactive
7 | CNC1C(O)C(O)C(CO)O[C@H]1OC1C(O[C@@H]2C(O)C(O)[C@@H](N=C(N)N)C(O)C2N=C(N)N)OC(C)[C@]1(O)C=O (some centres not stated) | inactive | inactive | inactive | 11.1% (inactive) | 10.8% | 24.1% | inactive
8 | C=CCSCC=C | inactive | inactive | inactive | 6.16% (inactive) | -10.4% | -1.96% | inactive
9 | Nc1nc2c(nc(Br)n2C2OC(CO)C(O)C2O)c(=O)[nH]1 (configuration not stated) | inactive | inactive | inactive | 2.67% (inactive) | 15.6% | 18.1% | inactive
10 | [N-]=[N+]=NCC1OC(n2cnc3c(=O)[nH]c(N)nc32)C(O)C1O (configuration not stated) | inactive | inactive | inactive | 4.07% (inactive) | 12.7% | 19.1% | inactive
11 | CCC1OC(=O)C(C)[C@@H](O[C@H]2C[C@@](C)(OC)C(O)C(C)O2)C(C)[C@@H](O[C@@H]2OC(C)CC(N(C)C)C2O)[C@](C)(O)CC(C)/C(=N\OCOCCOC)[C@H](C)C(O)[C@]1(C)O (some centres not stated) | inactive | inactive | inactive | 7.24% (inactive) | 27.8% | 41% | inactive
12 | CC12CCC3C(CC3(C)C)C(C)(CCC1=O)O2 (configuration not stated) | inactive | inactive | inactive | 8.76% (inactive) | 19% | 26.9% | inactive
13 | CC1(C)OC2C[C@](O)(C(N)=O)C[C@H](O)[C@H]2O1 (some centres not stated) | inactive | inactive | inactive | 3.65% (inactive) | 15.6% | 23.7% | inactive
14 | O=c1[nH]cnc2c1nc(Cl)n2C1OC(CO)C(O)C1O (configuration not stated) | inactive | inactive | inactive | 3.67% (inactive) | 5.38% | 10.4% | inactive
15 | COC(=O)C1=CO[C@@H](O[C@H]2OC(CO)C(O)C(O)C2O)C2C1CC(O)C2C (some centres not stated) | inactive | inactive | inactive | 6.73% (inactive) | 11.3% | 19.4% | inactive
16 | Cn1c(=O)[nH]c2nc[nH]c2c1=O | inactive | inactive | inactive | 5.61% (inactive) | 14% | 22.4% | inactive
17 | O=C(Cc1ccccc1)NO | inactive | inactive | inactive | 4.41% (inactive) | 2.32% | 5.58% | inactive
18 | Nc1nc(O)c2ncn([C@H]3CC[C@@H](CO)O3)c2n1 | inactive | inactive | inactive | 7.72% (inactive) | -2.43% | 2.95% | inactive
19 | CC1(C)SC2C(NC(=O)C(NC(=O)N3CCNC3=O)c3ccccc3)C(=O)N2C1C(=O)O (configuration not stated) | inactive | inactive | inactive | 8.06% (inactive) | 17.4% | 28.9% | inactive
20 | NC(N)=NCCCC(NC(=O)C(N)Cc1ccc(O)cc1)C(=O)O (configuration not stated) | inactive | inactive | inactive | 5.19% (inactive) | 20.9% | 29% | inactive
21 | CCOc1ccc(C(=O)c2ccc(OC)c(O)c2O)cc1 | inactive | inactive | inactive | 7.45% (inactive) | 6.67% | 16.2% | inactive
